# Data reported in PubChem BioAssay (EPA / NIEHS).
# Where “and” joins values, the source holds several entries; their conditions need not be identical. Equal entries are not always repeated. A structure can be active in one record and inactive in another. Calls of active or inactive are those of the source. Rule for the calls: active = hit-call score of the fitted dose curve at least 0.9, where 1 is the maximum; inactive = score below 0.9.
# What was measured:
# [1] = ATG_E_Box_CIS: Attagene CIS-FACTORIAL HepG2 Assay for human Enhancer Box (E-box) (AID 2282936); details: HepG2 E-box cis-reporter transcription, actives raise or lower the signal
# Summary of the method: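 In this cell-based setup, HepG2 cells bearing transfected promoter-driven reporter units were exposed to chemicals for 24 h; reporter transcripts were amplified, 6-FAM-labelled, cut with HpaI and sized by capillary electrophoresis.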
# [2] = ATG_M_61_CIS: Attagene CIS-FACTORIAL HepG2 Assay for M61 Transcription Factor (Internal Marker) (AID 2282937); details: HepG2 Attagene CIS-FACTORIAL M61 internal marker reporter; actives raise or lower the signal
# Summary of the method: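 This endpoint serves as an internal background control within a multiplexed HepG2 cis-reporter panel. Cells are exposed for 24 h; reporter mRNA is amplified, fluorescently labelled and sized by capillary electrophoresis, with DMSO as negative control.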
# [3] = ATG_EGR_CIS: Attagene CIS-FACTORIAL HepG2 Assay for human Early Growth Response 1 (EGR1) (AID 2282938); details: HepG2 Attagene CIS-FACTORIAL EGR reporter mRNA; actives raise or lower the signal
# Summary of the method: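 HepG2, transient MRTU transfection (cis promoters), 24 h compound. RNA → RT (oligo-dT) → PCR → 6-FAM labelling → HpaI cut → CE fluorescence. Bidirectional fit, DMSO baseline.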
# [4] = ATG_M_19_CIS: Attagene CIS-FACTORIAL HepG2 Assay for M19 Transcription Factor (Internal Marker) (AID 2282939); details: HepG2 Attagene CIS-FACTORIAL M19 internal marker reporter; actives raise or lower the signal
# Summary of the method: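 Following a 24 h exposure, RNA from transfected HepG2 cells was reverse-transcribed, PCR-amplified with reporter-specific primers, end-labelled with 6-FAM and HpaI-digested before capillary separation. Values represent gain or loss versus DMSO.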
# [5] = ATG_ERE_CIS: Attagene CIS-FACTORIAL HepG2 Assay for Estrogen Response Element (ERE) (AID 2282940); details: HepG2 ERE cis-reporter, Attagene RNA transcript; actives raise or lower the signal
# Summary of the method: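 HepG2, transient cis-reporter units, 24 h exposure. RNA isolated, oligo(dT) RT, reporter-specific PCR, FAM extension, HpaI cut, CE detection. Gain/loss-of-signal vs DMSO.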
# [6] = ATG_Ets_CIS: Attagene CIS-FACTORIAL HepG2 Assay for human Erythroblast Transformation Specific (ETS) (AID 2282941); details: HepG2 ETS cis-reporter transcription, actives raise or lower the signal
# Summary of the method: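 RT-PCR/capillary electrophoresis fluorescence read-out of reporter mRNA; HepG2 transient multi-reporter transfection; 24 h compound exposure; gain or loss of signal fitted bidirectionally relative to DMSO.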
# [7] = target: Hepatocyte nuclear factor 3-beta (Homo sapiens) (UniProt Q9Y261); test: ATG_FoxA2_CIS: Attagene CIS-FACTORIAL HepG2 Assay for human Forkhead box A2 (FOXA2) (AID 2282942); details: HepG2 cis-reporter transcription factor activity, 24 h; actives raise or lower the signal
# Summary of the method: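 Cells: HepG2, transient multiplex reporter transfection. Exposure 24 h. Detection: reporter-specific RT-PCR, fluorescent labelling, restriction digest, capillary electrophoresis. Analysis: bidirectional curve fit, DMSO as negative control.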
# [8] = ATG_FoxO_CIS: Attagene CIS-FACTORIAL HepG2 Assay for human Forkhead box O (FoxO) (AID 2282943); details: HepG2 Attagene cis-reporter, FoxO element, mRNA; actives raise or lower the signal
# Summary of the method: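 HepG2 cells transiently transfected with cis-element-driven reporter units report endogenous FoxO activity. After 24 h chemical exposure, reporter mRNA quantified by RT-PCR, fluorescent labeling, HpaI digestion and capillary electrophoresis; bidirectional fit versus DMSO.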
# [9] = ATG_GATA_CIS: Attagene CIS-FACTORIAL HepG2 Assay for human GATA Binding Protein (AID 2282944); details: HepG2 GATA cis-element reporter, Attagene multiplex mRNA; actives raise or lower the signal
# Summary of the method: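 DMSO serves as negative control and baseline for bidirectional fitting of reporter mRNA changes. HepG2 cells bearing transiently transfected cis-promoter reporters were exposed 24 h; transcripts detected via RT-PCR and capillary electrophoresis.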
# [10] = ATG_GLI_CIS: Attagene CIS-FACTORIAL HepG2 Assay for human Zinc Finger Protein GLI1 (AID 2282945); details: HepG2, Attagene cis-factorial reporter mRNA, GLI element; actives raise or lower the signal
# Summary of the method: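 Transiently transfected HepG2 cells report endogenous transcription factor activity via cis-element-driven reporter units. After 24 h compound exposure, reporter mRNA was measured by RT-PCR with capillary electrophoresis; bidirectional fitting against DMSO baseline.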
# Chain of Hepatocyte nuclear factor 3-beta (Homo sapiens) (Q9Y261 whole entry, looked up): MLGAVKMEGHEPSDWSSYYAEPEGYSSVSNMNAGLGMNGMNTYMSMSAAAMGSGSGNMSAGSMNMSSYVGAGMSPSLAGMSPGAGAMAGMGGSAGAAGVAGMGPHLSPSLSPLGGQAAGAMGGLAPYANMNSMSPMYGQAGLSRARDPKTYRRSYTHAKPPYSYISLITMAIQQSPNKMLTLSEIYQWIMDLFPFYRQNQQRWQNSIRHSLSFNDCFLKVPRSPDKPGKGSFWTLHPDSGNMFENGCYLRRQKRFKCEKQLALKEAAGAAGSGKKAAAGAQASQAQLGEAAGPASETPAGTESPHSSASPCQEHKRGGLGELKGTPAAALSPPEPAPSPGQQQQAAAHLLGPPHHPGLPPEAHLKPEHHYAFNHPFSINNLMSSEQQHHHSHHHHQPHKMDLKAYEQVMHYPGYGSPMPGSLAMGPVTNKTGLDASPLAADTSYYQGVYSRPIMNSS
Structure (SMILES),outcome [1],outcome [2],outcome [3],outcome [4],outcome [5],outcome [6],outcome [7],outcome [8],outcome [9],outcome [10],AC50 [1],AC50 [3],AC50 [6],AC50 [7],AC50 [9],AC50 [5],AC50 [10]
O=C1c2ccccc2C(=O)N1CCc1noc(-c2ccc(CN3CCCCCC3)s2)n1,inactive,inactive,inactive,inactive,inactive,inactive,inactive,inactive,inactive,inactive,,,,,,,
C[C@]12CC[C@@H]3c4ccc(O)cc4CC[C@H]3[C@@H]1CC[C@H]2O,inactive,inactive,inactive,inactive,,inactive,inactive,inactive,inactive,inactive,19.8 µM (active),42 µM (active),,,,,
Cc1occc1C(=O)Nc1ccc(C(=O)N2CCC(F)(F)/C(=C\C(=O)N3CCC(N4CCCCC4)CC3)c3ccccc32)cc1,,inactive,,inactive,inactive,,,inactive,,inactive,27.4 µM (active),34.5 µM (active),55.9 µM (active),34.5 µM (active),46.7 µM (active),,
Cc1ccc(C(C)C)cc1,inactive,inactive,inactive,inactive,inactive,inactive,inactive,inactive,inactive,inactive,,,,,,,
O=c1[nH]sc2ccccc12,inactive,inactive,inactive,inactive,inactive,inactive,inactive,inactive,inactive,inactive,,,,,,,
CC[C@@H]1C[C@H](N(Cc2cc(C(F)(F)F)cc(C(F)(F)F)c2)C(C)=O)c2cc(C(F)(F)F)ccc2N1C(=O)OC(C)C,inactive,inactive,inactive,inactive,inactive,inactive,inactive,inactive,inactive,inactive,,,,,,,
CCCCCCCCOC(=O)c1cc(O)c(O)c(O)c1,inactive,inactive,inactive,inactive,inactive,inactive,inactive,inactive,,inactive,,,,,,,
CN(C)C(=O)C1(N2CCCCC2)CCN(CC[C@@]2(c3ccc(Cl)c(Cl)c3)CN(C(=O)c3ccccc3)CCO2)CC1,inactive,inactive,inactive,inactive,inactive,inactive,inactive,inactive,inactive,inactive,,,,,,,
O=C(O)c1ccccc1C(=O)OCc1ccccc1,inactive,inactive,inactive,inactive,inactive,inactive,inactive,inactive,inactive,inactive,,,,,,,
CC[C@H](NC(=O)c1cc(F)ccc1NS(=O)(=O)c1cccc2cccnc12)c1ccccc1,inactive,inactive,inactive,inactive,inactive,inactive,inactive,inactive,inactive,inactive,,,,,,,
CC(C)(C)c1cc(/C=C2\SC(N)=NC2=O)cc(C(C)(C)C)c1O,inactive,inactive,,inactive,inactive,inactive,inactive,inactive,,inactive,,8.13 µM (active),,,,,
O=c1ccc2ccccc2o1,inactive,inactive,inactive,inactive,inactive,inactive,inactive,inactive,inactive,inactive,,,,,,,
COc1ccc2cc(S(=O)(=O)N[C@H](CC(=O)N[C@H](Cc3ccc(CN4[C@H](C)CCC[C@@H]4C)cc3)C(=O)N(C)C(C)C)c3ccc4c(c3)OCO4)ccc2c1,inactive,inactive,,inactive,inactive,inactive,inactive,inactive,inactive,inactive,,11 µM (active),,,,,
CCCCCc1ccc(N)cc1,inactive,inactive,inactive,inactive,,inactive,inactive,inactive,inactive,inactive,5.55 µM (active) and 4.89 µM (active),,,,,15.1 µM (active) [middle of 4 runs],
Cc1ccc2oc(CN(Cc3ccccc3)C(=O)Nc3c(F)cc(F)cc3F)c(-c3ccc(Cl)cc3)c2c1,inactive,inactive,inactive,inactive,inactive,inactive,inactive,inactive,inactive,inactive,,,,,,,
CC1=CC(=O)/C(=C(/C)O)C(=O)O1,inactive,inactive,inactive,inactive,inactive,inactive,inactive,inactive,inactive,inactive,,,,,,,
O=C(Nc1ccc(Cl)cc1)Nc1ccc(Cl)c(Cl)c1,inactive,inactive,inactive,inactive,inactive,inactive,inactive,inactive,inactive,inactive,,,,,,,
NC(=O)c1nc(-c2cccc(-c3cc(F)ccc3OCC(F)(F)C(F)(F)F)c2)n[nH]1,inactive,inactive,,inactive,inactive,inactive,inactive,inactive,inactive,inactive,,40.2 µM (active),,,,,

Structure (SMILES),outcome [1],outcome [2],outcome [3],outcome [4],outcome [5],outcome [6],outcome [7],outcome [8],outcome [9],outcome [10],AC50 [1],AC50 [3],AC50 [6],AC50 [7],AC50 [9],AC50 [5],AC50 [10]
CCO[Si](CCCNC(N)=O)(OCC)OCC,inactive,inactive,inactive,inactive,inactive,inactive,inactive,inactive,inactive,inactive,,,,,,,
Cc1cc2c(cc1C(F)(F)F)N(C(=O)Nc1ccc(Oc3cccnc3C)nc1)CC2,inactive,inactive,inactive,inactive,inactive,inactive,inactive,inactive,inactive,inactive,,,,,,,
CN1C(=O)N(c2ccccc2Br)Cc2cnc(Nc3ccc4c(c3)OCC(CO)O4)nc21 (stereo unspecified),inactive,inactive,,inactive,inactive,inactive,inactive,inactive,inactive,inactive,,12.2 µM (active),,,,,
O=C(OCCCCCCOC(=O)c1ccccc1)c1ccccc1,inactive,inactive,inactive,inactive,inactive,inactive,inactive,inactive,inactive,inactive,,,,,,,
CCCCOC(=O)c1ccc(O)cc1,inactive,inactive,inactive,inactive,,inactive,inactive,inactive,,inactive,138 µM (active),97.1 µM (active),157 µM (active),,,,125 µM (active)
CCN(CC)C(=O)c1cc(S(=O)(=O)Cc2ccccc2)c(N2CCC(c3ccccc3)CC2)cc1N(CC)CCN(C)C,inactive,inactive,inactive,inactive,inactive,inactive,inactive,inactive,inactive,inactive,,,,,,,
Cc1cc(F)ccc1-c1cc(N2CC[C@@H](O)[C@H]2CO)ncc1N(C)C(=O)C(C)(C)c1cc(C(F)(F)F)cc(C(F)(F)F)c1,inactive,inactive,inactive,inactive,inactive,inactive,inactive,inactive,inactive,inactive,,,,,,,
O=C(O)Cn1c(=O)n(Cc2ccc(Br)cc2F)c(=O)c2ccc(Cl)cc21,inactive,inactive,inactive,inactive,inactive,inactive,inactive,inactive,inactive,inactive,,,,,,,
O=C=NCCCCCCN=C=O,inactive,inactive,inactive,inactive,inactive,inactive,inactive,inactive,,inactive,,,,,,,
Cc1cccc2ccccc12,inactive,inactive,inactive,inactive,inactive,inactive,inactive,inactive,inactive,inactive,,,,,,76.8 µM (active),
O=C1CCC(C2CCCCC2)CC1,inactive,inactive,inactive,inactive,,inactive,inactive,inactive,,inactive,185 µM (active),130 µM (active),131 µM (active),,,,
COCC(C)OCC(C)OCC(C)O (stereo unspecified),inactive,inactive,inactive,inactive,inactive,inactive,inactive,inactive,inactive,inactive,,,,,,,
O=C(O)c1ccccc1-n1cc(C(=O)O)c(=O)c2cc(Nc3c(F)cc(F)cc3Cl)c(Cl)cc21,inactive,inactive,inactive,inactive,inactive,inactive,inactive,inactive,inactive,inactive,,,,,,,
CCN(Cc1cccc(S(=O)(=O)O)c1)c1ccc(C(=C2C=CC(=[N+](CC)Cc3cccc(S(=O)(=O)O)c3)C=C2)c2ccccc2S(=O)(=O)[O-])cc1,inactive,inactive,inactive,inactive,inactive,inactive,inactive,inactive,inactive,inactive,,,,,,,
Clc1ccccc1C(c1ccccc1)(c1ccccc1)n1ccnc1,inactive,inactive,,inactive,,inactive,inactive,inactive,,inactive,,8.64 µM (active),,,15.6 µM (active),0.438 µM (active),
OCCO,inactive,inactive,inactive,inactive,inactive,inactive,inactive,inactive,inactive,inactive,,,,,,,
c1ccc(C[n+]2cccc3ccccc32)cc1,inactive,inactive,inactive,inactive,,inactive,inactive,inactive,,inactive,,,,,,74.1 µM (active),
Oc1ccc2ccccc2c1,inactive,inactive,inactive,inactive,,inactive,inactive,inactive,,inactive,8.89 µM (active),,,,,,
